Assay [1] in a line: anti-His antibody binders, primary screen, artefact control for SMM control protein annotation, biochemical, small-molecule microarray, 635 nm fluorescence (AID 1128).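 Note: score merges feature fluorescence with signal-to-noise for each printed compound spot.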 To be noted: anti-His Alexa647 antibody binding, higher = more signal.
Assay [2] deals with Human papillomavirus type 1a E7 protein (residues 1-88). The assay is described as follows: HPV1a E7 small-molecule binders, primary screen, biochemical, small-molecule microarray, residues 1-88, 635 nm (AID 1129). The conditions noted are these: small-molecule microarray binding, fluorescence 635 nm; higher = more signal.
Assay [3] concerns the target Focal adhesion kinase 1 (Homo sapiens) (UniProt Q05397). The assay is described as follows: small-molecule microarray binders of FAK, primary screen, biochemical, 635/667 nm fluorescence, BSA, DTT (AID 1130).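 Note: composite of spot emission at 667 nm and signal to noise over triplicate slides.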 To be noted: PTK2 binding, 635 nm fluorescence, higher = more signal.
The test system of assay [4] is Fibrinogen (Alexa647-labelled). The experiment in a line: fibrinogen binders on compound microarrays, profiling panel, artefact control for SMM control-protein annotation, biochemical, small-molecule microarray, 635/667 nm fluorescence (AID 1131).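 Note: z-score merges 667 nm fluorescence with per-spot signal-to-noise over triplicate slides.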 The conditions noted are these: fibrinogen-A647 binding fluorescence, higher = more signal.
For assay [5], the target named is Follistatin (Homo sapiens) (UniProt P19883). The assay is described as follows: follistatin binders on small-molecule microarrays, primary screen, biochemical, small-molecule microarray, 635/667 nm fluorescence (AID 1132). To be noted: FST binding, 635 nm fluorescence, higher = more signal.
In assay [6] the target is Fibroblast growth factor 2 (Homo sapiens) (UniProt P09038). The experiment in a line: FGF2 binders on small-molecule microarrays, primary screen, biochemical, small-molecule microarray, 635/667 nm fluorescence (AID 1133). The conditions noted are these: small-molecule microarray binding, FGF2, fluorescence 635/667; higher = more signal.
A short description of assay [7]: mitochondrial membrane potential change in A549 cells, profiling panel, cell-based, JC-1 fluorescence, basal, 24 h, 100 nL (AID 1138).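 Note: A549 lung adenocarcinoma cells under basal conditions with no added stimulus; test concentration not given here.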 To be noted: higher = more signal.
The test system of assay [8] is Lefty1. The assay is described as follows: Lefty1 binders on small-molecule microarrays, primary screen, biochemical, small-molecule microarray, 635/667 nm fluorescence (AID 1139). To be noted: small-molecule microarray binding, fluorescence 635/667; higher = more signal.
The subject of assay [9] is wheat germ agglutinin (Triticum aestivum), Alexa647-labelled. The experiment in a line: wheat germ agglutinin binders on compound microarrays, profiling panel, artefact control for SMM control-protein annotation, biochemical, small-molecule microarray, 635/667 nm fluorescence (AID 1140).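 Note: score merges 667 nm feature emission with signal to noise over triplicate slides.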 The conditions noted are these: WGA-A647 binding, 635 nm fluorescence, higher = more signal.

Assay [10] has as its target Luciferin 4-monooxygenase (Photinus pyralis) (UniProt P08659). The assay is described as follows: firefly luciferase enzyme inhibitors, primary screen, biochemical, luminescence, purified enzyme, 2006 set (AID 1141).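 Note: cell-free assay with purified firefly luciferase at 100 ng per well in PBS; test concentration not given here.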 To be noted: SteadyGlo luminescence, 30 min, higher = more signal, called active from +8 up or from −8 down.

Activity calls are given as the source filed them.

Sequence of Fibroblast growth factor 2 (Homo sapiens) (P09038 whole entry, looked up): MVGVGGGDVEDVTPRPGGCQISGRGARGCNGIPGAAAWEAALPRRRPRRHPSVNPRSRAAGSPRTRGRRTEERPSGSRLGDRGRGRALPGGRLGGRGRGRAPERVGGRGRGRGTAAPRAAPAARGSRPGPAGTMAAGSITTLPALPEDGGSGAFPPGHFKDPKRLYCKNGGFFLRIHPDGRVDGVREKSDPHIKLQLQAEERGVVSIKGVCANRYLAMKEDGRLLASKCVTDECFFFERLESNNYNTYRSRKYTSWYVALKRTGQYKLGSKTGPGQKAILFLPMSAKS
Sequence of Focal adhesion kinase 1 (Homo sapiens) (Q05397 whole entry, looked up): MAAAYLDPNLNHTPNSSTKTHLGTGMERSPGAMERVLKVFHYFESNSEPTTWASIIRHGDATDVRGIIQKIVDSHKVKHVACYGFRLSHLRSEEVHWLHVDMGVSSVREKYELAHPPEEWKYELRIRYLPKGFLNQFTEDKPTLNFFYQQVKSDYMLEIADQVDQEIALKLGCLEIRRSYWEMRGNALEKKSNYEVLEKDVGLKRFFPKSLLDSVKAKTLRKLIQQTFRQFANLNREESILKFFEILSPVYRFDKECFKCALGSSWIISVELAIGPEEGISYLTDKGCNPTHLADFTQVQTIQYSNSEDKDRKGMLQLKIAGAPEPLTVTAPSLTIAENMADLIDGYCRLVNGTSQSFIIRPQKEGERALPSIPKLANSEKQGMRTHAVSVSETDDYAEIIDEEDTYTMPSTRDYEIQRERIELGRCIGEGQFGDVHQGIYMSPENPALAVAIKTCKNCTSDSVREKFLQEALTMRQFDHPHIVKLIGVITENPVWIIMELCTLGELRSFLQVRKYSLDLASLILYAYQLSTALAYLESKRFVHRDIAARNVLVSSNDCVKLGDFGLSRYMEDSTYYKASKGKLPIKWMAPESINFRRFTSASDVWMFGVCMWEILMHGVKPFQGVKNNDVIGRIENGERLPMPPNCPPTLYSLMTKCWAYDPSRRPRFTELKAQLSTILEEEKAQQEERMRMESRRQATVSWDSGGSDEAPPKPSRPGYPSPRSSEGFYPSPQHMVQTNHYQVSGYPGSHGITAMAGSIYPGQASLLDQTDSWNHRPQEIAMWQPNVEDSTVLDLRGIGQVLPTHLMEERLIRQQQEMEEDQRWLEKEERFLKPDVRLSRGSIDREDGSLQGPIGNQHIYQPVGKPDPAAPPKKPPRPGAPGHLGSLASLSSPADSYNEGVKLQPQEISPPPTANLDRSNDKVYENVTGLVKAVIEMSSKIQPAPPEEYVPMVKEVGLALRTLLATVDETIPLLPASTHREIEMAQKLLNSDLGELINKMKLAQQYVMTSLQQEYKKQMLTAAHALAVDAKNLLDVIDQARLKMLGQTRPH
Sequence of Follistatin (Homo sapiens) (P19883 whole entry, looked up): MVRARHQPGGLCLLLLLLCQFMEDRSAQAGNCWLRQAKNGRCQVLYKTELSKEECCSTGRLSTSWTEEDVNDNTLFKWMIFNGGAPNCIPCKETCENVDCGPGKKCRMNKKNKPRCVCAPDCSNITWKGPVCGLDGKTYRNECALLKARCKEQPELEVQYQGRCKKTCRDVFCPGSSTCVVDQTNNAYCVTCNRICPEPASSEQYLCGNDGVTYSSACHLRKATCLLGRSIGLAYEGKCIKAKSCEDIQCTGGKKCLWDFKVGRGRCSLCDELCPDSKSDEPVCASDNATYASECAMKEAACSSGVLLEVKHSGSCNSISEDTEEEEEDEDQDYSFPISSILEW
Sequence of Luciferin 4-monooxygenase (Photinus pyralis) (P08659 whole entry, looked up): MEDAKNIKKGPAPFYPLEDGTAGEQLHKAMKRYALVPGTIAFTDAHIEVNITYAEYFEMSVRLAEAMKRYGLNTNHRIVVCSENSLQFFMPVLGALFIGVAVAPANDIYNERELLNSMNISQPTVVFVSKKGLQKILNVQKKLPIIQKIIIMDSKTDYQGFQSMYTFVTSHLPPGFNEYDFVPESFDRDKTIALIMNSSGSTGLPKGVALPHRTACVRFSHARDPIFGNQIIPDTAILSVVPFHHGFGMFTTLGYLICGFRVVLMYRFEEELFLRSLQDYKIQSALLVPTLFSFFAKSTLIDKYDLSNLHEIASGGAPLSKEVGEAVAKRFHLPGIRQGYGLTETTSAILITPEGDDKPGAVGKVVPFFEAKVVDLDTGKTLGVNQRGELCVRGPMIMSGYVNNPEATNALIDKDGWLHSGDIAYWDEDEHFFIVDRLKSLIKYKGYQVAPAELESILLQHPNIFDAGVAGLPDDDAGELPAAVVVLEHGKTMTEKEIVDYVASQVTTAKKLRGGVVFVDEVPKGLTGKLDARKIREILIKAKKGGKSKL

On to `C[N+](C)(C)CCCCCCNC(=O)[C@@H]1C[C@@H]2C(=O)NCC(=O)N2[C@@H]1c1cccc(OCCO)c1`, for which the composite z-score in assay [1] was found to be 1.4; in assay [2], 0.044; in [3] it was 1.18; in [4], 0.615; in [5], 1.38; in [6], 1.33. Also, the composite z-score was found to be 1.28 in assay [8] and 0.571 in assay [9]. For the same compound, the z-score in assay [7] was -0.842; in assay [10], 0.801 (inactive).

`COc1cccc(C[C@H]2C[C@@H](CO[Si](C(C)C)(C(C)C)C(C)C)N3C(=O)[C@]4(C(C)=O)O[C@]23[C@H]2C(=O)N(C)C(=O)[C@H]24)c1`: the composite z-score in assay [1] stood at 0.786; in assay [2], 1.04; in [3] it was 0.353; in assay [4] it was 0.674; in assay [5], 0.9; in assay [6], 0.865. The composite z-score in assay [8] was 1.19; in [9] it was 0.425. Moreover, the z-score in assay [7] was 1.51; in [10], 0.216 (inactive).

For the compound `COc1cc(C(O)C2C=CC3C(=O)N(C)C(=O)C3N2NC(=O)OC(C)(C)C)cc(OC)c1OC` (stereo not given), the composite z-score in [1] is 1.28; in [2] it was 1.21; in assay [3], 0.474; in [4], 1.03; in [5], 0.0314; in [6], -0.0371. Moreover, the composite z-score in [8] was -0.338; in assay [9] it was 0.807. Also, the z-score in [7] was -0.54; in assay [10] it was 0.225 (inactive).

In the case of `COC(=O)[C@@]1(Cc2ccc(F)cc2)[C@H]2c3cc(C(=O)N4CCCC4)n(Cc4ccccc4)c3C[C@H]2CN1C(=O)c1ccccc1`, the composite z-score in [1] was 1.66; in assay [2], 0.923; in assay [3] it was 1.08; in assay [4], 0.805; in assay [5] it was 0.724; in [6], -0.481. For the same compound, the composite z-score in assay [8] is -0.0042; in [9] it was 0.768. Further, the z-score is -1.23 in assay [7] and 2.22 (inactive) in assay [10].

As to `C=CCC(OC(C)=O)[C@@H]1[C@@H](N(Cc2ccc(-c3ccccc3)cc2)C(=O)Cc2ccc(OC)cc2)c2cc(OCCCO)ccc2N1C(=O)c1ccc(-c2ccccc2)cc1` (stereo not given in full), the composite z-score was -0.163 in assay [1]; 0.152 in assay [2]; 0.855 in [3]; 0.137 in [4]; 0.409 in assay [5]; -0.0805 in assay [6]. For the same compound, the composite z-score in assay [8] is 0.182; in assay [9], 0.495. The figures for the z-score in assay [7] and in assay [10] were 2.32 and -0.663 (inactive), respectively.

For `Cc1ccc(S[C@]2(C(=O)O)CC(=O)N(C3CCCCC3)[C@@H]2c2ccc(CO)cc2)cc1`, the composite z-score in [1] was 2.04; in assay [2], 1.16; in [3], 0.552; in [4], 0.991; in assay [5], 0.271; in [6], 0.257. For the same compound, the values for the composite z-score in assay [8] and in [9] were -0.776 and 0.899, respectively. The z-score in assay [7] was 0.991; in [10], 0.186 (inactive).

On to `COC(=O)[C@]1(Cc2ccccc2N=[N+]=[N-])N=C(c2ccc(OCCCO)cc2)O[C@@H]1c1ccccc1`, for which the composite z-score in assay [1] is 0.334; in [2], 1.09; in assay [3], -0.141; in assay [4], 0.215; in assay [5], 0.313; in assay [6], -0.101. For the same compound, the composite z-score in [8] is -0.489; in assay [9], 0.244. For the same compound, the values for the z-score in assay [7] and in assay [10] were 1.02 and -2.2 (inactive), respectively.

Regarding `C=CC[C@]1(C(=O)N2CCOCC2)N=C(c2ccc(OCCCO)cc2)O[C@H]1c1ccccc1CN=[N+]=[N-]`, the composite z-score in [1] is 1.82; in assay [2], 1.21; in [3] it was 0.88; in [4], 0.97; in assay [5], 1.28; in assay [6] it was 0.95. Also, the composite z-score was 1.05 in [8] and 0.845 in [9]. In addition, the z-score is 1.64 in assay [7] and -1.46 (inactive) in assay [10].

Take `Cc1ccc(S[C@]2(C(=O)NCC(C)C)CC(=O)N(C3CCCCC3)[C@@H]2c2ccc(CO)cc2I)cc1`: the composite z-score in assay [1] is 0.464; in [2], 1.17; in assay [3], 0.558; in [4], 0.166; in assay [5], 0.0905; in assay [6], -0.284. Besides, the results for the composite z-score in [8] and in [9] were 0.0839 and 0.752, respectively. In addition, the z-score in assay [7] was 1.28; in assay [10], 1.22 (inactive).

In the case of `O=C(N1CCOCC1)[C@@]1(CCS(=O)(=O)c2ccccc2)COC(c2ccc(OCCCO)cc2)=N1`, the composite z-score was 0.436 in [1]; 1.18 in assay [2]; 0.307 in assay [3]; -0.71 in assay [4]; -0.176 in assay [5]; 0.974 in assay [6]. For the same compound, the composite z-score in assay [8] was -1.32; in assay [9], -0.204. In addition, the z-score in [7] was -0.336; in assay [10], 0.735 (inactive).

Turning to `CN(C)C(=O)[C@@]1(CCC(=O)OC(C)(C)C)N=C(c2ccc(OCCCO)cc2)O[C@H]1c1ccccc1N=[N+]=[N-]`, the composite z-score in [1] is 0.546; in assay [2] it was 1.32; in assay [3], 0.162; in assay [4], 1.04; in [5], 1.45; in [6] it was 1.58. Further, the composite z-score in assay [8] is 0.722; in assay [9], 1.01. In addition, the z-score was 1.15 in assay [7] and -7.12 (inactive) in assay [10].

In the case of `C=CCOc1ccc([C@@H]2CC=C(C(=O)OCC)[C@H](c3cccc(Br)c3)N2S(=O)(=O)c2ccc(C)cc2)cc1`, the composite z-score in [1] was -0.296; in assay [2] it was 0.0511; in [3] it was -0.209; in assay [4], -0.161; in [5] it was 0.199; in assay [6], -0.0901. Also, the values for the composite z-score in [8] and in assay [9] were -0.109 and 0.268, respectively. Besides, the z-score in assay [7] was 3.89; in [10], 0.594 (inactive).

`COCCOC(=O)N1C(=O)[C@@]2(c3cc(C#Cc4ccc(OC)cc4)ccc31)[C@H](C(N)=O)[C@H]1C(=O)O[C@H](c3ccccc3)[C@H](c3ccccc3)N1[C@@H]2c1ccc(OCCO)cc1`: the composite z-score in [1] was found to be 1.71; in assay [2], 1.21; in assay [3] it was 0.398; in assay [4], 0.898; in [5] it was 1.28; in [6] it was 1.55. For the same compound, the composite z-score stood at 0.997 in [8] and 0.695 in [9]. In addition, the z-score in assay [7] was -1.96; in assay [10], -0.297 (inactive).
